VCAM1 TNFa inh: reduces TNF alpha induced VCAM1 expression in HUVEC. inhibition, % at 2 µM. 95,000 compounds, 0.48% hits. HUVEC TNFa-induced VCAM-1 immunofluorescence, high-content imaging;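 active means inhibition above the batch mean plus 3 SD, with images confirmed as a hit by eye, cut at about 37% in these data; inconclusive means inhibition above that limit but hit not confirmed in images; inactive means inhibition not above that limit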
HUVEC tox TNFa: HUVEC cytotoxicity counter-screen, TNF alpha stimulated; HUVEC TNFalpha-stimulated, Hoechst cell count, imaging; 93,000 compounds, 0.17% hits; AID 848; cell count reduction, % at 2 µM;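 active means cell count reduction exceeding the screen mean by over 5 SD, scaled to untreated wells per plate, cut at about 78% in these data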;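 further: cells counted after 24 h of TNF alpha exposure following the 1 h pretreatment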
NFkB transloc inh: blocks IL-1B driven NFkB nuclear translocation in HUVEC cells; inhibition, % at 2 µM; HUVEC IL-1B NFkB p65 nuclear translocation imaging; AID 796; 94,000 compounds, 0.43% hits;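 active means inhibition above about 30% together with a positive call from visual inspection of the well image, limit read from the data; inconclusive means inhibition above a set limit but visual check negative; inactive means inhibition not above a set limit, visual check negative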;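 further: nuclear over cytoplasmic p65 intensity ratio measured by imaging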
IL1B cytotox: HUVEC cytotoxicity counter-screen, IL-1B stimulated; 94,000 compounds, 0.41% hits; cell count reduction, % at 2 µM; HUVEC cell count loss, Hoechst imaging; AID 845;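 active means cell count reduction more than 3 SD above the screen-wide mean, cut at about 70% in these data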
IL1B NFkB pot: enhances IL-1B driven NFkB nuclear translocation; HUVEC IL-1B NFkB p65 nuclear translocation imaging; activation, % at 2 µM; 94,000 compounds, 0.3% hits;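 active means activation above 40%, about the mean plus 3 SD, also judged a hit on visual image review; inconclusive means activation above 40% but not a hit on visual review; inactive means activation not above 40% and no visual hit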;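 further: percent activation is computed from the nuclear over cytoplasmic p65 intensity ratio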
Each line names hits and unclear results; the compound was inactive in the other large screens. Most compounds without a hit are left out; they make up all but 1.5% or so of the library.

O=C(N/C(=C/c1ccco1)C(=O)N1CCCC1)c1cccs1	none
C#CCSC1=C(C#N)C(c2cccs2)C(C(=O)OCC)=C(C)N1 (stereo not drawn)	none
Cc1ccc(C)c(NC(=S)NC(NC(=O)Cc2cccc3ccccc23)C(Cl)(Cl)Cl)c1 (stereo not drawn)	VCAM1 TNFa inh 67.2 (no result: HUVEC tox TNFa)
O=C1CC(N2CCN(Cc3ccc4c(c3)OCO4)CC2)C(=O)N1c1ccccc1 (stereo not drawn)	VCAM1 TNFa inh 61
COc1cccc(C(=O)Nc2cccc(-c3nc4ncccc4o3)c2C)c1	VCAM1 TNFa inh 94
COc1ccc(-n2c(SCC(=O)Nc3ccc4c(c3)OCO4)nc3c(c2=O)SCC3)cc1	none
COc1ccc2c(c1)CCc1c(C(=O)N3CCOCC3)noc1-2	none
COc1ccc(NC(=O)/C(Cl)=C(/Cl)S(=O)(=O)Cc2ccccc2)cn1	IL1B NFkB pot 68
CCCCOCCCNC(=O)CCCOc1ccccc1	IL1B cytotox 93
COc1ccc(-n2nc3c(c2NC(=O)C2CCCC2)CS(=O)C3)cc1 (stereo not drawn)	none
CC1CCc2c(sc3ncn4c(SCC(=O)NCc5ccco5)nnc4c23)C1 (stereo not drawn)	IL1B NFkB pot 169
COC(=O)C1=C(C)N(C)C(=O)NC1c1ccccc1 (stereo not drawn)	IL1B NFkB pot 47
O=C(CSc1nnc(Cc2cc(=O)[nH]c(=O)[nH]2)n1-c1ccccc1)N1CCCC1	none
CCc1ccc(C(=O)Cn2ncc(Cl)c(Cl)c2=O)cc1	NFkB transloc inh 55.9
CCSc1nnc(NC(=O)Cc2cccc(OC)c2)s1	NFkB transloc inh 36
COc1ccc(C(=O)CSc2nnc(-c3ccc(S(=O)(=O)N4CCOCC4)cc3)o2)cc1	none
Cc1ccc(C)c(NC(=S)NC(NC(=O)N(C)C)C(Cl)(Cl)Cl)c1 (stereo not drawn)	none
O=C(NC1CCCCC1)C(c1cccs1)N(Cc1cccs1)C(=O)c1ccco1 (stereo not drawn)	none
O=C(c1ccco1)N1CCN(c2nc(C(F)(F)F)nc3c2nnn3Cc2ccccc2)CC1	IL1B NFkB pot 40.7
O=C(Nc1ccccc1)N1CCOCC1	none
CCOc1cc(S(=O)(=O)Nc2ccccc2CC)ccc1Cl	VCAM1 TNFa inh 98, HUVEC tox TNFa 79
Cc1ccc(CCNC(=O)NC(C)(C)C)cc1	none
COC(=O)c1sc2nc(-c3ccco3)ccc2c1N	none (no result: VCAM1 TNFa inh, HUVEC tox TNFa)
CCOC(=O)Cn1c(=O)c(-c2ccccc2NCc2ccccc2)nc2ccccc21	none
O=S(=O)(NCCSc1nnc(-c2ccco2)n1-c1ccccc1)c1ccccc1	IL1B NFkB pot 86.1
COc1ccc(C(C)=O)cc1CSc1nc2cc(Cl)ccc2o1	IL1B cytotox 88
CN1C(=O)CSC1=NC12CC3CC(CC(C3)C1)C2	IL1B NFkB pot 40
COc1cc(CC(=O)Nc2ncc(C)s2)cc(OC)c1OC	VCAM1 TNFa inh 51
COc1ccc(OC)c(C2C3=C(CCCC3=O)NC3=C2C(=O)CCC3)c1	none
CCOC(=O)c1[nH]c(C)c(C(=O)N2CCc3ccccc32)c1C	VCAM1 TNFa inh 53.7, IL1B NFkB pot 100.0
Cc1cccc(OCCCC(=O)N2CCCc3ccccc32)c1C	none
COC(=O)CN1C(=O)CSc2ncccc21	IL1B NFkB pot 52
O=C(O)c1cccc(S(=O)(=O)NCC2CCCO2)c1 (stereo not drawn)	NFkB transloc inh 93, IL1B cytotox 90
O=C(CN1CCN(c2ccccn2)CC1)Nc1ccccc1	IL1B NFkB pot 41
COc1ccc(CC(=O)NC(C)c2nnc(SCCOc3ccc(OC)cc3)n2C)cc1 (stereo not drawn)	HUVEC tox TNFa 83.4, NFkB transloc inh inconclusive
CC(C)C(NS(=O)(=O)c1cccs1)C(=O)NCCN1CCN(c2ccccc2)CC1 (stereo not drawn)	NFkB transloc inh 33
O=C(NCc1ccccc1)C1(c2ccccc2)CCN(S(=O)(=O)c2ccccc2)CC1	none
O=C(CCn1c(=O)oc2ccccc21)NCc1cccs1	none
COC(=O)c1sc2cnccc2c1N	IL1B cytotox 78
Cc1ccccc1-n1ncc2c(SCC(=O)NCc3cccs3)ncnc21	IL1B NFkB pot 105
O=C(CN1C(=O)NC(Cc2ccccc2)C1=O)NC(=O)NC1CCCCC1 (stereo not drawn)	none
O=C(COC(=O)C1(c2ccccc2F)CCCC1)NC1CCS(=O)(=O)C1 (stereo not drawn)	VCAM1 TNFa inh 95
COc1ccccc1N(CC(=O)NCCSC(C)(C)C)S(C)(=O)=O	none
COc1ccc2sc3c(=O)[nH]c4ccccc4c3c2c1	IL1B NFkB pot 43
Cc1cc(C)n(C(=O)c2ccc(NC(=O)C3COc4ccccc4O3)cc2)n1 (stereo not drawn)	VCAM1 TNFa inh 98.0, HUVEC tox TNFa 85.4
CN(C)S(=O)(=O)c1ccc(C(=O)Nc2ccnn2C2CCCCC2)cc1	none
Cn1c(-c2ccccc2Br)n[nH]c1=S	none (no result: HUVEC tox TNFa)
Cn1c(/C=N/c2nc3ccccc3[nH]2)nc2ccccc21	none
Cc1ccc2nc(/C(C#N)=C\c3ccc([N+](=O)[O-])o3)[nH]c2c1	NFkB transloc inh 38
Cc1cc(C)nc(N(C#N)CCOc2ccccc2)n1	none
CCCCNC(=O)C1CCN(C/C(C)=C/c2ccccc2)CC1	none
O=C(CSc1ncccc1-c1nc2ccccc2[nH]1)N1CCN(c2ccccc2F)CC1	IL1B cytotox 85
COc1cccc(OC)c1C(=O)Nc1cccc(C(C)=O)c1	none
COc1ccc2c(c1)[nH]c(=O)c1sc3ccccc3c12	none (no result: NFkB transloc inh, IL1B cytotox, IL1B NFkB pot)
COCCCNC(=O)c1cn(C)c(=O)c2cc(OC)c(OC)cc12	VCAM1 TNFa inh inconclusive, HUVEC tox TNFa 100
CC1(C)Cc2c(oc3ncn4ncnc4c23)CO1	VCAM1 TNFa inh inconclusive, HUVEC tox TNFa 97.4
O=C(O)C1CC(=O)N(c2ccc(Br)cc2)C1 (stereo not drawn)	none
O=C(Nc1ccc2c(c1)oc1ccccc12)N1CCOCC1	IL1B cytotox 71
Cn1c(N)c(C(=O)COC(=O)CCCc2c[nH]c3ccccc23)c(=O)n(C)c1=O	none
COc1ccc(CNC(C)C2COc3ccccc3O2)c(OC)c1 (stereo not drawn)	none
CCOC(=O)CSc1nc(-c2ccccc2)nc2ccccc12	none
O=C(COC(=O)c1ccccc1F)c1ccc(-n2nncc2-c2ccco2)cc1	IL1B NFkB pot 42
Cc1ccc2c(C(=O)CN3CCCCC3CCO)c(C)[nH]c2c1 (stereo not drawn)	none
CC(C)(C)OC(=O)N[C@@H](Cc1ccccc1)c1nnc(S(=O)(=O)Cc2ccccc2)o1	NFkB transloc inh 38.4
O=C(c1ccco1)N1CCN(c2ncnc3c2nnn3Cc2ccccc2Cl)CC1	none
O=C(C1CCC(=O)N1C1CCCCC1)N1CCN(c2ccc(F)cc2)CC1 (stereo not drawn)	none
CC(=O)c1cccc(NC(=O)NCc2ccccn2)c1	none (no result: HUVEC tox TNFa)
CCCCCc1nnc(NC(=O)OCCC)s1	none
CCCCNC(=O)COC(=O)CCC(=O)c1ccc(F)cc1	none
Cc1cccc(N(CC(=O)N/N=C/c2ccc(OCC(=O)NCc3ccco3)cc2)S(C)(=O)=O)c1C	VCAM1 TNFa inh 78
CC1(C)Cc2c(sc3ncnc(N)c23)CO1	none
CCN(CC)CCCn1c(=S)[nH]c2cc(Cl)ccc2c1=O	IL1B cytotox 78

From PubChem
